The text below walks through data of PMC7862700, “An all-to-all approach to the identification of sequence-specific readers for epigenetic DNA modifications on cytosine”.

Holding throughout (test): DAPPL (digital affinity profiling via proximity ligation, sequencing); 10 mM Tris-HCl pH 7.5, 50 mM NaCl, 1 mM DTT, 4% glycerol, room temperature, 30 min; GST-TFs on glutathione beads, 16-mer random dsDNA library, 0.1% formaldehyde crosslink after washing; high values mean tight binding
In one assay the target is T1, FEV (Homo sapiens, UniProt Q99581 1-238).
T1 sequence: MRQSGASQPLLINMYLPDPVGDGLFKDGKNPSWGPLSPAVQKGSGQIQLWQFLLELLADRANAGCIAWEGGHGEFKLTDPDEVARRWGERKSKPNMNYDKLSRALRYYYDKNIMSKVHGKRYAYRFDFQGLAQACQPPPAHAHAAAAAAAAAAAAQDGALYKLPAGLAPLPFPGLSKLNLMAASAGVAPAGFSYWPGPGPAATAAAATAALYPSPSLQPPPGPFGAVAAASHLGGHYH
The settings on record: protein: recombinant; tags: N-terminal GST; dsDNA, one strand shown. The method, boiled down:
(§1)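 Binding signal is given per hexamer as its read frequency for a factor divided by its frequency in the tag-only sample. GST-fused human transcription factors were expressed in yeast, captured on glutathione beads, barcoded with DNA and pooled with that sample, then incubated with 200 nmole of a 16-mer random double-stranded DNA library in Tris/NaCl/DTT/glycerol buffer for 30 min at room temperature. The pools were then washed, crosslinked, proximity-ligated, amplified by PCR and sequenced on an Illumina NextSeq500.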

In another assay the target is ETV5 (Homo sapiens, UniProt P41161 1-510). As to conditions: protein: recombinant; tags: N-terminal GST; dsDNA, one strand shown. The method, boiled down: as §1
Sequence of ETV5 (P41161 whole entry): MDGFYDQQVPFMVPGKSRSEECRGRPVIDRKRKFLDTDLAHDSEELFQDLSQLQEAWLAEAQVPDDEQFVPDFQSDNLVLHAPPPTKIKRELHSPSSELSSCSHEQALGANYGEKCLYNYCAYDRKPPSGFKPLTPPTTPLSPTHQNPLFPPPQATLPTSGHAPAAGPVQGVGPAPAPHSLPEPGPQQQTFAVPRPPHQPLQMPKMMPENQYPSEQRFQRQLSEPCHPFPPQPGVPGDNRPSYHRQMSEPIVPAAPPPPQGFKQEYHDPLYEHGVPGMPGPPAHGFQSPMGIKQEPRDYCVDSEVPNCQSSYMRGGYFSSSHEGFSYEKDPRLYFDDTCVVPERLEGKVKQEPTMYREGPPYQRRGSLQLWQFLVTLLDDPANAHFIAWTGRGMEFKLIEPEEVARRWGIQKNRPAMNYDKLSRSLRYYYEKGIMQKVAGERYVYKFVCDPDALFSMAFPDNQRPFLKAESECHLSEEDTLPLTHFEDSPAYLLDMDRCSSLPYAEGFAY
Another assay has as its target HSF1 (Homo sapiens, UniProt Q00613 1-529). The settings on record: protein: recombinant; tags: N-terminal GST; chain copies: 3; dsDNA, one strand shown. The method in brief:
as §1

In another assay the target is T2, SPIC (Homo sapiens, UniProt Q8N5J4 1-248).
T2 sequence: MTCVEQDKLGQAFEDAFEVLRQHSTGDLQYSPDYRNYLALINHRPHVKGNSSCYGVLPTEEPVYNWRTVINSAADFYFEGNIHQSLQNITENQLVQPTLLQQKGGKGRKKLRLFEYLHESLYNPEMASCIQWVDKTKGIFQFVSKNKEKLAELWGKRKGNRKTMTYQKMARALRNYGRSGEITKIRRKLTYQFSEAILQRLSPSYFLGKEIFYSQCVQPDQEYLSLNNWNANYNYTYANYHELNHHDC
As to conditions: protein: recombinant; tags: N-terminal GST; dsDNA, one strand shown. The method in brief:
as §1

In another assay the target is ELF4 (Homo sapiens, UniProt Q99607 1-663). The settings on record: protein: recombinant; tags: N-terminal GST; dsDNA, one strand shown. The method, boiled down: as §1
Sequence of ELF4 (Q99607 whole entry): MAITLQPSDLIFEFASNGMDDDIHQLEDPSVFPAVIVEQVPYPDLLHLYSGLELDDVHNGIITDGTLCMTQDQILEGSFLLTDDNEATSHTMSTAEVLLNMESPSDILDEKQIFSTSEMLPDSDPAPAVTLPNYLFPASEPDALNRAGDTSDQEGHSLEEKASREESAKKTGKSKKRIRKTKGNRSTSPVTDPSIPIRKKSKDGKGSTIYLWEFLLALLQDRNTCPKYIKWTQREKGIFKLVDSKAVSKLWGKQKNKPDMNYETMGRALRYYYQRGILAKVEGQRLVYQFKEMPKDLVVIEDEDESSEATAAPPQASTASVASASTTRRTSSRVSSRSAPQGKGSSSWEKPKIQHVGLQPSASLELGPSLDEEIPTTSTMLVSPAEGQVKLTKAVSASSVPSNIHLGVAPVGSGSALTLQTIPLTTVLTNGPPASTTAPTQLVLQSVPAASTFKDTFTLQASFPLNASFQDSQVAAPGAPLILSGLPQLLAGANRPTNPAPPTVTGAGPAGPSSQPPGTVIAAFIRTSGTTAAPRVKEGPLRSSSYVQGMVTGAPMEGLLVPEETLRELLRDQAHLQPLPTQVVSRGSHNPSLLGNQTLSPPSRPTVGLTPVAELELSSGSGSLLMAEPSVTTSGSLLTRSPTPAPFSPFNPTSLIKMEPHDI
For a further assay, the target named is T3, ELK4 (Homo sapiens, UniProt P28324-2 1-405).
T3 sequence: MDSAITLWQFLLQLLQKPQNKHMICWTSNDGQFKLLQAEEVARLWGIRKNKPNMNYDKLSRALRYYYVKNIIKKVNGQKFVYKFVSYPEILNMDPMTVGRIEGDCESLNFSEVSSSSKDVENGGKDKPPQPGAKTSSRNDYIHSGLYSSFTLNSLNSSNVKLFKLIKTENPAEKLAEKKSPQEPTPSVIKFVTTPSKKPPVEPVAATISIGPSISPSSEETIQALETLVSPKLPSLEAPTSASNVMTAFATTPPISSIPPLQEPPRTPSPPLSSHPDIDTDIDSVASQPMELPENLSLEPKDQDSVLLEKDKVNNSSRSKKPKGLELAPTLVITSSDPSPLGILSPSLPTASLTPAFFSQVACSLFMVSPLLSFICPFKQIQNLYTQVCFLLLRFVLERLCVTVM
The settings on record: protein: recombinant; tags: N-terminal GST; dsDNA, one strand shown. The method in brief:
as §1

The target of another assay is T4, ETV2 (Homo sapiens, UniProt O00321 1-342).
T4 sequence: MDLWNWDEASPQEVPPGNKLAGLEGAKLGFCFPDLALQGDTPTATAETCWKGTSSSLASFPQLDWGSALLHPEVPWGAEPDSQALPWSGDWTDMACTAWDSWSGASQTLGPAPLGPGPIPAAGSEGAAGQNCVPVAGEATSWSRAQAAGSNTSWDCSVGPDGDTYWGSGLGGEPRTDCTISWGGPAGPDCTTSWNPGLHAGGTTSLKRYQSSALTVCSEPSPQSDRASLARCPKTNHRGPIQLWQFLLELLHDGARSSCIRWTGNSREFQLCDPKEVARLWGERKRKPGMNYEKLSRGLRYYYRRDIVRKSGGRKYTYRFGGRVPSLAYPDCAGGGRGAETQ
As to conditions: protein: recombinant; tags: N-terminal GST; dsDNA, one strand shown. The method, boiled down: as §1

The next assay addresses T5, ELF3 (Homo sapiens, UniProt P78545 1-371).
T5 sequence: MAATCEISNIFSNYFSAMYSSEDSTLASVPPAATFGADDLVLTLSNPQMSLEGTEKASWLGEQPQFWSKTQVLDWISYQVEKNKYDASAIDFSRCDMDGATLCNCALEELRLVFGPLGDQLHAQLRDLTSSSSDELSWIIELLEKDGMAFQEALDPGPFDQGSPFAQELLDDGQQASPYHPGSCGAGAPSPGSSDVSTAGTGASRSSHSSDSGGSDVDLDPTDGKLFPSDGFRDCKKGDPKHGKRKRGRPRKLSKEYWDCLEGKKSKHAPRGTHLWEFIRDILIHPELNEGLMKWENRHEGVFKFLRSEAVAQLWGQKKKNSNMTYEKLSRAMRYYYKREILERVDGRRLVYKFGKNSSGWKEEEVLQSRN
As to conditions: protein: recombinant; tags: N-terminal GST; dsDNA, one strand shown. The method, boiled down: as §1

A further assay concerns the target CRX (Homo sapiens, UniProt O43186 1-299). The settings on record: protein: recombinant; tags: N-terminal GST; dsDNA, one strand shown. The method, boiled down: as §1
In a further assay the target is ETV1 (Homo sapiens, UniProt P50549 1-477). The settings on record: protein: recombinant; tags: N-terminal GST; dsDNA, one strand shown. The method, boiled down:
as §1

For a further assay, the target named is T6, ERF (Homo sapiens, UniProt P50548 1-548).
T6 sequence: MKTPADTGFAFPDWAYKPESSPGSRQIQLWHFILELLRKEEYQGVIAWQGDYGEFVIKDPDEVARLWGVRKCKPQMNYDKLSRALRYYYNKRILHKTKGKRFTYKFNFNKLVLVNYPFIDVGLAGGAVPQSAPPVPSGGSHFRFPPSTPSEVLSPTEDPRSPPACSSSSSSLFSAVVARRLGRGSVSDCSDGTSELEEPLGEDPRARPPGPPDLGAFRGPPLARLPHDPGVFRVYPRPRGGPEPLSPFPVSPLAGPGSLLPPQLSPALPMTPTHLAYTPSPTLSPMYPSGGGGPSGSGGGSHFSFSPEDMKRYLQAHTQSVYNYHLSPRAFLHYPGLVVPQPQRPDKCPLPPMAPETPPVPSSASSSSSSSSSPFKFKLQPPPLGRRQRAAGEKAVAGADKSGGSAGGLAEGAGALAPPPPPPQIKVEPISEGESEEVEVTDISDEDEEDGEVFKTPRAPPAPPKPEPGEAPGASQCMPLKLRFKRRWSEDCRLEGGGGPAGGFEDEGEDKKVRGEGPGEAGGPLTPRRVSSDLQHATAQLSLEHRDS
The settings on record: protein: recombinant; tags: N-terminal GST; dsDNA, one strand shown. The method, boiled down:
as §1

In the next assay the target is T7, ETV3L (Homo sapiens, UniProt Q6ZN32 1-361).
T7 sequence: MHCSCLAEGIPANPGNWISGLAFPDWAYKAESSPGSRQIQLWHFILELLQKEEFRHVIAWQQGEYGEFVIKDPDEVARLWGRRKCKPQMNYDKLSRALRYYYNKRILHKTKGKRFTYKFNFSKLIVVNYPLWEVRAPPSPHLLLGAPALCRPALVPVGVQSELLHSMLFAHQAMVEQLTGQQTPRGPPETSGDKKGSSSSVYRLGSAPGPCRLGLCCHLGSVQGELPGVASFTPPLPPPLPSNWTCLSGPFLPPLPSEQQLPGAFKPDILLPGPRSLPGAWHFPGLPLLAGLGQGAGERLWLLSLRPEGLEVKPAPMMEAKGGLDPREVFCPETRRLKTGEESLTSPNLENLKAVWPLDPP
As to conditions: protein: recombinant; tags: N-terminal GST; dsDNA, one strand shown. The method in brief: as §1

A further assay addresses T8, ETS2 (Homo sapiens, UniProt P15036 1-469).
T8 sequence: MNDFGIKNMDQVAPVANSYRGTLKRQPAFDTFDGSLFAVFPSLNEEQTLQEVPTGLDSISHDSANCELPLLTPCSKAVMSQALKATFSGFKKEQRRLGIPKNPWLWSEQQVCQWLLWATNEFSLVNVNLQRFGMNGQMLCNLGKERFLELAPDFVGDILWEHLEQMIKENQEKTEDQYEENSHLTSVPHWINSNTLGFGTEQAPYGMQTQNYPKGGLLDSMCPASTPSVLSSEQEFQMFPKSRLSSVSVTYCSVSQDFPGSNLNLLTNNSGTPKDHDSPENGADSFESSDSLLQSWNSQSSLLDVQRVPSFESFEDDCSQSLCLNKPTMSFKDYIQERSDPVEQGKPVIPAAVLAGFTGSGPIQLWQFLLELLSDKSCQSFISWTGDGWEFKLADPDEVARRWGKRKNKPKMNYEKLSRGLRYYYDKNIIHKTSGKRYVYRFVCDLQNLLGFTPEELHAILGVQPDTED
As to conditions: protein: recombinant; tags: N-terminal GST; dsDNA, one strand shown. The method, boiled down: as §1

In the next assay the target is T9, SPDEF (Homo sapiens, UniProt O95238 1-335).
T9 sequence: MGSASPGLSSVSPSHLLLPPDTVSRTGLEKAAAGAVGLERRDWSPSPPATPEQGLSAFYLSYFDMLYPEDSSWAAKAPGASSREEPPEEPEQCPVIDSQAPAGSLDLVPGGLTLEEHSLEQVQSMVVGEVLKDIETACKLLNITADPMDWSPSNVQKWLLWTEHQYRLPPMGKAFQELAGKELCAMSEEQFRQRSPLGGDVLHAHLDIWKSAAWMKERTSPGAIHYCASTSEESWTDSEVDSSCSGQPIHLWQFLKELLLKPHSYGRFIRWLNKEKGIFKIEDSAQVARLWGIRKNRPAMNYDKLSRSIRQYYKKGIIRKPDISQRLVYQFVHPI
The settings on record: protein: recombinant; tags: N-terminal GST; dsDNA, one strand shown. The method, boiled down: as §1

In a further assay the target is T10, ETV7 (Homo sapiens, UniProt Q9Y603 1-341).
T10 sequence: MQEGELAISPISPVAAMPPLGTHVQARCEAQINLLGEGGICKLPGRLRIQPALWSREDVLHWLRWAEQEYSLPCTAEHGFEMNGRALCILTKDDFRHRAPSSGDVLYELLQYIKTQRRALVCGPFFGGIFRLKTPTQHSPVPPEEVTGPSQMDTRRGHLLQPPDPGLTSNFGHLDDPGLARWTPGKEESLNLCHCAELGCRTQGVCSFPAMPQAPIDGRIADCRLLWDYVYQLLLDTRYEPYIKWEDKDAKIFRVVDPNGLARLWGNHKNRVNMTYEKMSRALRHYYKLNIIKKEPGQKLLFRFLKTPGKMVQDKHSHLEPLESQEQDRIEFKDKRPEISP
As to conditions: protein: recombinant; tags: N-terminal GST; dsDNA, one strand shown. The method in brief:
as §1

Another assay has as its target T11, ELF5 (Homo sapiens, UniProt Q9UKW6-2 1-255).
T11 sequence: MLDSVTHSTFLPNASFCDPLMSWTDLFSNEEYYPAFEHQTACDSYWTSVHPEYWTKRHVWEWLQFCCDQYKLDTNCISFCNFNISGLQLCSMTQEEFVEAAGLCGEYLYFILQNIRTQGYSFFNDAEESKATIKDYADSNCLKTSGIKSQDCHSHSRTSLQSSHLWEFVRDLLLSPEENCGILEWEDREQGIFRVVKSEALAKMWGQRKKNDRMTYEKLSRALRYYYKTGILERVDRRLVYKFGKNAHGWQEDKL
As to conditions: protein: recombinant; tags: N-terminal GST; dsDNA, one strand shown. The method in brief: as §1

The target of the next assay is T12, ETV3 (Homo sapiens, UniProt P41162-2 1-143).
T12 sequence: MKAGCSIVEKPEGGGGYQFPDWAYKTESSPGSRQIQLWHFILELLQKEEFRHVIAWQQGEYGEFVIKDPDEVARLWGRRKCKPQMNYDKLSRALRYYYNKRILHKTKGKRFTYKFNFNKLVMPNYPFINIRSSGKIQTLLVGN
As to conditions: protein: recombinant; tags: N-terminal GST; dsDNA, one strand shown. The method, boiled down: as §1

The next assay deals with ETV6 (Homo sapiens, UniProt P41212 1-452). The settings on record: protein: recombinant; tags: N-terminal GST; dsDNA, one strand shown. The method, boiled down:
as §1

Sequence of ETV1 (P50549 whole entry): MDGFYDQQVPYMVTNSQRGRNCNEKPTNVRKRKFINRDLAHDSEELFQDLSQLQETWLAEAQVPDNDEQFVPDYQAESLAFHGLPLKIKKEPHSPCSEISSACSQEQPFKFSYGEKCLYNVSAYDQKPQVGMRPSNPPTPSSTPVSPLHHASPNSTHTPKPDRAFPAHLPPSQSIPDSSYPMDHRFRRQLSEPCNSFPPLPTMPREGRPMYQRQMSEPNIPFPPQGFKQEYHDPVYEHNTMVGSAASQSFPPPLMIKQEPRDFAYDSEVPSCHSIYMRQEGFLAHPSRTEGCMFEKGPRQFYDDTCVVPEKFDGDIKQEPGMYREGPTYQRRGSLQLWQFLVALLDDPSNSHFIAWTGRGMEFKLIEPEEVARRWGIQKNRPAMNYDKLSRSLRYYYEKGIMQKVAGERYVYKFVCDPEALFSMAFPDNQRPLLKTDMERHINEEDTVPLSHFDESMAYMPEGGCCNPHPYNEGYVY
Sequence of HSF1 (Q00613 whole entry): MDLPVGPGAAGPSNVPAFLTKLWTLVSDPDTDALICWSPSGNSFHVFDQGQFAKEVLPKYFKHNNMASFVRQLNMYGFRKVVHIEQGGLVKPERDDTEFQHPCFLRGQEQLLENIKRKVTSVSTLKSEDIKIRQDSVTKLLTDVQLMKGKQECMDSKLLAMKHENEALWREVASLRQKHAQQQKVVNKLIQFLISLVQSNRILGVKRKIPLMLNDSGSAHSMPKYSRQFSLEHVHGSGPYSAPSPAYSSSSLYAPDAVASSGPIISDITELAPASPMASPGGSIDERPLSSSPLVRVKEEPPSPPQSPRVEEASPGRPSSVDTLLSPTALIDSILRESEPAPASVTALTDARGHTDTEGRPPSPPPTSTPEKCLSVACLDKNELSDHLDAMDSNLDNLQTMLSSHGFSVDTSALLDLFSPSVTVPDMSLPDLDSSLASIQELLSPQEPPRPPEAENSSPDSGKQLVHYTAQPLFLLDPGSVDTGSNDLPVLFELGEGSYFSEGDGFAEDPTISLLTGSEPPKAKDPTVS
Sequence of CRX (O43186 whole entry): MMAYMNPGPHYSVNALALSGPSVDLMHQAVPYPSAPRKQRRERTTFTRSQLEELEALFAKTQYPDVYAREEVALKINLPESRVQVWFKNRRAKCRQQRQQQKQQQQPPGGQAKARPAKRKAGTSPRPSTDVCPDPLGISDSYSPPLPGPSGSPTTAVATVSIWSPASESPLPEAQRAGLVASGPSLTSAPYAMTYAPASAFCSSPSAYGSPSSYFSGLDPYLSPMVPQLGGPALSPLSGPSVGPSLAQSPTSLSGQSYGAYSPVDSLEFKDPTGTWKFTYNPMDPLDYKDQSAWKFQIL
Sequence of ETV6 (P41212 whole entry): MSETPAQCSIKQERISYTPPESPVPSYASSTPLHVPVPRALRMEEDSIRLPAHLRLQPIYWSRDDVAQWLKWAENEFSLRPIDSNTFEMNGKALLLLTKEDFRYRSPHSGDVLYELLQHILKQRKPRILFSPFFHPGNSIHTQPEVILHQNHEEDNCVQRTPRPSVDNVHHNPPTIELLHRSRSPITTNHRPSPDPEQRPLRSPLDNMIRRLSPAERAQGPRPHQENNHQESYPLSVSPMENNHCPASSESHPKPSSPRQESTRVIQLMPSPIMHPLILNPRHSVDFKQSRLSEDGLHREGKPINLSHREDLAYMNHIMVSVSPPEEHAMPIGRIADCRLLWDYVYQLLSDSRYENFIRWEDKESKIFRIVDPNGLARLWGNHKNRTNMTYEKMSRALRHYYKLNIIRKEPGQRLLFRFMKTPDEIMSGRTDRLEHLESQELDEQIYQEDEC

As to TTACCT, the binding signal is 1.26 fold enrichment (6-mer frequency, TF over GST control) with FEV; 1.35 fold enrichment (6-mer frequency, TF over GST control) with ETV5; 1.45 fold enrichment (6-mer frequency, TF over GST control) with HSF1; 1.01 fold enrichment (6-mer frequency, TF over GST control) with SPIC; 1.21 fold enrichment (6-mer frequency, TF over GST control) with ELF4; 1.32 fold enrichment (6-mer frequency, TF over GST control) with ELK4. For the same sequence, the binding signal is 1.32 fold enrichment (6-mer frequency, TF over GST control) in the assay with ETV2; 1.2 fold enrichment (6-mer frequency, TF over GST control) with ELF3; 2.09 fold enrichment (6-mer frequency, TF over GST control) in the assay with CRX; 1.32 fold enrichment (6-mer frequency, TF over GST control) with ETV1; 1.22 fold enrichment (6-mer frequency, TF over GST control) with ERF; 1.22 fold enrichment (6-mer frequency, TF over GST control) with ETV3L. For the same sequence, the binding signal is 1.32 fold enrichment (6-mer frequency, TF over GST control) with ETS2; 1.18 fold enrichment (6-mer frequency, TF over GST control) with SPDEF; 1.36 fold enrichment (6-mer frequency, TF over GST control) with ETV7; 1.28 fold enrichment (6-mer frequency, TF over GST control) in the assay with ELF5; 1.17 fold enrichment (6-mer frequency, TF over GST control) with ETV3; 1.23 fold enrichment (6-mer frequency, TF over GST control) with ETV6.
